Out of some 360,000 compounds screened, about 1,700 (0.47%) were called active. The full list was thinned out, with actives kept by preference. A number with no mark means an inactive call. Rule as the data show it: active = activation above about 15%; inactive = the rest.
experiment: counter-screen for M1 agonists: effect in parental CHO-K1 cells (AID 602248); details: Fluo-8 calcium fluorescence, at 3 µM, stronger effect = higher value, scaled to maximal ATP response, vehicle zero;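 also: untransfected CHO-K1 host cells lacking M1 receptor as counterscreen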

SMILES | activation
COc1ccc(-n2c(Cc3cccn3C)nnc2SCC(=O)Nc2cc(C)cc(C)c2)cc1 | -0.02%
COc1ccccc1CNc1nc(Nc2ccccc2Cl)c2sccc2n1 | 7.11%
CCN1/C(=C\c2ccc3ccccc3[n+]2CC)Sc2cc(C)ccc21 | 22.8% (active)
CC(C)NC(=O)C1(C)CCCCN1Cc1cccc(C(F)(F)F)c1 (stereo unspecified) | -0.34%
CC/C(=N\NC(=S)NC(C)C)c1ccc(OC(F)F)cc1 | 0.04%
CN(C)c1ccc(C(CNC(=O)c2ccc(F)cc2)c2c[nH]c3ccccc23)cc1 (stereo unspecified) | 0.33%
CCOC(=O)N1C(=O)C[C@](Sc2ccc(C)cc2)(C(=O)OC)[C@H]1c1ccccc1 | 1.19%
NC(=O)C1=C[C@@H](c2csc3ccccc23)C[C@@H](OCc2ccc(CO)cc2)O1 | 5.09%
CC1CCc2[nH]c3ccc(C(=O)N(C)CC(=O)Nc4cccc(F)c4)cc3c2C1 (stereo unspecified) | 2.26%
COc1cccc(CNc2nc(NCc3ccccc3OC)nc3ccsc23)c1 | 8.82%
CCOc1ccc(OCC)c(NC(=O)C2CCN(S(=O)(=O)c3c(C)noc3C)CC2)c1 | -0.25%
c1ccc2c(c1)OCC(CNc1ncnc3nc[nH]c13)O2 (stereo unspecified) | 109% (active)
Cc1c(C(=O)NCc2ccc(C#N)cc2)sc(=O)n1Cc1ccc(C(=O)N(C)C)cc1 | -0.19%
Cc1ccc(S(=O)(=O)N(C)c2ccc(OCC(=O)NC3=NCCS3)cc2)cc1 | 22.6% (active)
COc1ccc(-c2c(-c3ccc(OC)cc3O)nc(C)nc2C(F)(F)F)cc1 | -0.31%
CN(Cc1cccnc1)C(=O)c1cc(COc2ccc3ncccc3c2)on1 | 17.9% (active)
Cc1onc(-c2ccccc2)c1C(=O)NNC(=S)NC(=O)c1ccc(F)cc1 | 28.7% (active)
O=S1(=O)CC(N2CCN(Cc3ccccc3F)CC2)CN1Cc1cn(Cc2ccccc2)nn1 (stereo unspecified) | 0.46%
O=C(NNC(=O)c1csc(-c2cccnc2)n1)Nc1ccc(Cl)cc1 | 0.53%
Cc1cccc(C)c1NC(=S)N(Cc1cccnc1)Cc1ccccc1Cl | 19.6% (active)
COc1cc(OC)c(C(=S)N2CCCC2)cc1OC | -0.12%
O=C(NCCCN1CCCC1=O)c1cccc(S(=O)(=O)NCc2ccccc2)c1 | 0.5%
O=C(NCc1ccc2c(c1)OCO2)C(=O)NCC1OCCN1S(=O)(=O)c1ccc(F)cc1 (stereo unspecified) | 1.05%
Cc1ccc(S(=O)(=O)Nc2nc(CN3CCOCC3)nc3sc(C)c(C)c23)cc1 | 0.12%

SMILES | activation
CC(C)S(=O)(=O)c1csc(NC(=O)Nc2ccc(Cl)cc2)c1Cl | 16% (active)
CCSC1=NCCN1S(=O)(=O)c1ccc(F)cc1 | 0.73%
CC(=O)c1c(C)[nH]c(C(=O)COC(=O)CCOc2ccc(C)cc2)c1C | 7.01%
COc1cc(C(=O)OCc2cc(=O)n3ccsc3n2)ccc1OC(C)C | 1.63%
CCc1cc2c(N3CCN(c4nnc(CC)s4)CC3)ncnc2s1 | 3.43%
CC(=O)OC1CCC2(C)C(=CCC3C4CC(=O)N(O)C(=O)C4(C)CCC32)C1 (stereo unspecified) | 0.34%
Cc1ccccc1Nc1nc(N)nc(CSc2ccccc2)n1 | 0.45%
Cc1ccc2c(=O)oc(N(C)C)nc2c1 | -0.31%
CCC(C)c1ccccc1N1CC(C(=O)N2CCN(S(=O)(=O)c3ccc(F)cc3)CC2)CC1=O (stereo unspecified) | 1.26%
CC(=O)c1cccc(NC(=O)[C@@H](NC(N)=O)C(C)C)c1 | -0.09%
O=C1CCC[C@@H]2CC(N3CCCCC3)C[C@@H]3CCN1[C@H]23 (stereo partly specified) | 0.27%
O=C(NCc1cccs1)C(=O)NCC1OCCCN1S(=O)(=O)c1ccc(F)cc1 (stereo unspecified) | -0.04%
CCN(Cc1nc2ccccc2c(=O)[nH]1)Cc1cc(=O)oc2cc(C)c(C)cc12 | 2.83%
Cc1onc(-c2ccccc2)c1C(=O)N1CCN(S(=O)(=O)c2ccccc2C(F)(F)F)CC1 | 0.62%
Cc1ccc(NC(=O)COC(=O)CN2CCCCCC2=O)c(C)c1 | -0.27%
CC(O)CNCCOc1cccc(Oc2ccccc2)c1 (stereo unspecified) | 1.52%
Cc1ccc2oc(=O)ccc2c1 | 0.97%
CC(NC(=S)Nc1ccc(S(N)(=O)=O)cc1)c1ccc2c(c1)OCO2 (stereo unspecified) | 0.36%
C1CC1Cc1noc(CN2CCN(CC3CC3)CC2)n1 | 1.05%
O=C(CCN1C(=O)COc2ccccc21)NCCCN1CCN(c2ccc(F)cc2)CC1 | 0.21%
Cc1cc(F)ccc1S(=O)(=O)Nc1ncnc2scc(-c3ccc(F)cc3)c12 | 0.74%
O=C(NCc1ccccc1)C1CCCN(S(=O)(=O)c2cccs2)C1 (stereo unspecified) | 0.58%
CC/C(C)=N/Nc1nc2sc3c(c2c(=O)[nH]1)CC(C)(C)OC3 | 0.65%
CC1CCC(NC(=O)CN(C)S(=O)(=O)c2ccc3c(c2)c(=O)n(C)c(=O)n3C)CC1 (stereo unspecified) | 15.6% (active)

SMILES | activation
O=C(CSc1nnc(CN2CCCC2)n1-c1ccc(F)cc1)c1ccc2c(c1)OCO2 | 1.52%
CN(c1ccc(OCC(=O)NC2=NCCS2)cc1)S(=O)(=O)c1ccc(F)cc1 | 6.36%
CCOc1ccc(NS(=O)(=O)c2ccc(C(=O)NC3CCN(Cc4ccccc4)CC3)cc2)cc1 | 15.3% (active)
COc1ccc(CNC(=O)COC(=O)c2ccc(C)c(S(=O)(=O)N3CCOCC3)c2)cc1OC | 3.58%
O=C(CCc1ccccc1)Nc1nn[nH]n1 | 1.57%
CN1C(C)(C)CC(NC(=O)CCC(=O)NC2CC(C)(C)N(C)C(C)(C)C2)CC1(C)C | 0.35%
CC(=O)c1c(C)[nH]c(C(=O)OCC(=O)Nc2c(C)n(C)n(-c3ccccc3)c2=O)c1C | 0.66%
N#C/C(=C\c1ccc(N2CCOCC2)o1)C(=O)N1CCOCC1 | 4.52%
CCOC(=O)CC1=CC(=O)Nc2ccccc2N1 | 0.86%
COc1ccc(-c2n[nH]c(C)c2-c2ccccc2OC)c(O)c1 | 15.4% (active)
CC(=O)c1ccc(NC(=O)C(C)NCc2ccc(Cl)cc2)cc1 (stereo unspecified) | 0.45%
COc1ccc(OC)c(NC(=O)C2CCCN2S(=O)(=O)c2cccc3nsnc23)c1 (stereo unspecified) | 0.61%
Cn1c(Nc2ccc(F)cc2)nc2cc(-c3ccsc3)sc2c1=O | 1.38%
Cc1ccc(-c2nn(-c3ccccc3)cc2C(=O)NCCCN2CCCC2=O)cc1 | 0.65%
O=C(COc1ccccc1[N+](=O)[O-])NC1CC1 | 1.25%
Cc1ccc(C)c(S(=O)(=O)N2CCN(c3ncnc4sccc34)CC2)c1 | 15.9% (active)
CCn1c(CNC(=O)c2cc(OC)c(OC)c(OC)c2)cc2cc(C)ccc21 | 20.6% (active)
O=S1(=O)CC(N2CCN(CCO)CC2)CN1C1CCCC1 (stereo unspecified) | 0.24%
Cc1ccc(OCc2cc(C(=O)N(C)CCn3ccnc3C)no2)cc1C | 3.36%
O=C(Nc1cc(S(=O)(=O)N2CCCCC2)ccc1Cl)C1COc2ccccc2O1 (stereo unspecified) | 3.15%
COc1ccc(/C(N)=N/OC(=O)CCCc2ccccc2)cc1 | -0.55%
O=C(O)c1cc(Cl)c(Cl)cc1C(=O)Nc1cccc2ncccc12 | 20.9% (active)
COCc1c(N)c(C)nc(Cl)c1C#N | 16.9% (active)
CC(C)(c1ccccc1)c1ccc(OCCN)cc1 | 16.5% (active)

SMILES | activation
COc1cccc(-c2ccc(C#N)c(SCC(=O)NCCc3ccc(Cl)cc3)n2)c1 | -0.1%
COc1ccc(C(=O)OCC(=O)c2ccc(C)c(S(=O)(=O)N3CCOCC3)c2)cc1OC | 15.7% (active)
Cc1cc2nc3c(=O)n(Cc4ccccc4)c(=O)[nH]c3nc2cc1N | 47.3% (active)
C=CCSc1nsc(NC(=O)Nc2cccc(C(C)=O)c2)n1 | 15.8% (active)
COc1ccc(CCNC(=O)C(=O)NCC2CCNCC2)cc1OC | 1.91%
CN(C(=O)COC(=O)c1ccc(Br)o1)c1c(N)n(Cc2ccccc2)c(=O)[nH]c1=O | 2.4%
COc1ccc(N(CCC#N)S(=O)(=O)c2ccc(Cl)cc2)cc1 | 1.81%
CCC1(C)Cc2c(sc3nc(SC)[nH]c(=O)c23)CO1 (stereo unspecified) | 18.7% (active)
CCCCC(=O)NCc1ccc(F)cc1 | -0.33%
CN1C(=O)c2cccc3c(N)ccc(c23)C1=O | 28.8% (active)
COc1cccc(CNn2cn[nH]c2=S)c1OCc1ccccc1 | 1.05%
COc1cc(OC)cc(C(=O)NNC(=O)CCOc2ccccc2OC)c1 | 0.49%
CC(C)(C)C1CCC(=O)N2CCC[C@]2(c2ccccc2)C1 (stereo partly specified) | -0.26%
COc1ccc(-c2[nH]ncc2CN(C)Cc2c(C)n[nH]c2C)c(OC)c1 | 1.07%
CCn1c(SCC(=O)Nc2ccccc2F)nc2c(c1=O)SC(C)C2 (stereo unspecified) | 3.19%
CN(C)c1ccc(/C=C2\NC(=S)N(Cc3ccccc3)C2=O)cc1 | 27.4% (active)
Cc1ccc(C(=O)OCC(=O)N2CCCCCC2)cc1S(=O)(=O)N1CCOCC1 | 0.59%
CCN1C(=O)C(=O)N(CC(=O)Nc2cc(C)ccc2C)C1=O | 0.48%
COc1ccc(OCC(=O)OCC(=O)Nc2ccc(S(=O)(=O)N3CCCCC3)cc2)cc1 | 0.75%
OCC[C@H]1C[C@H](O)[C@@H](O)[C@]2(Cc3ccccc3CO2)O1 | 0.07%
Cc1ccc(NS(=O)(=O)c2cn(C)c(=O)n(C)c2=O)c(C)c1 | 0.05%
CC(C)(O)C#Cc1ccc(CNC[C@H]2O[C@@H](n3cnc4c(=O)[nH]c(N)nc43)[C@H](O)[C@@H]2O)s1 | 0.21%
COC(=O)[C@]12CCCCC=C1N(CCC1=CCCCC1)C(=O)[C@H](CC(=O)N1CCSCC1)C2 | 2.39%
Cc1nn(CCOc2ccccc2)c(=O)n1-c1ccccc1F | 0.58%
